# Most compounds without a hit are left out; they make up all but 9.4% or so of the library.
# NPC1 promoter act: qHTS Assay for NPC1 Promoter Activators; Potency, µM (doses to about 9.22 µM), without a hit: top-dose activation, actives largely listed as activators; AID 485313, 2010; 2.4% of 320,000 active; Huh7 NPC1 promoter luciferase reporter, 24 h; note: % of control where 0% means no effect; nearly all actives have a fitted effect of over 60% in size
#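 In 1536-well qHTS, Huh7 cells harboring an NPC1 promoter–luciferase construct received compound for 24 h; activation was quantified by luminescence following luciferase reagent addition.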
# FLuc modulator: qHTS profiling assay for firefly luciferase inhibitor/activator using purifed enzyme and Km concentrations of substrates (counterscreen for miR-21 project); AID 588342, 2011; purified FLuc, Km substrates, luminescence inhibition; Luciferin 4-monooxygenase (Photinus pyralis), P08659; 6.9% of 360,000 active; Potency, µM (series often up to 57.5 µM), for inactives: at the highest dose activity change, negative = inhibition, actives largely listed as inhibitors;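 note: plate controls were vehicle for no effect and reference inhibitor for full effect; nearly all actives have a fitted effect of over 55% in size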
# Target sequence (P08659 whole entry, looked up): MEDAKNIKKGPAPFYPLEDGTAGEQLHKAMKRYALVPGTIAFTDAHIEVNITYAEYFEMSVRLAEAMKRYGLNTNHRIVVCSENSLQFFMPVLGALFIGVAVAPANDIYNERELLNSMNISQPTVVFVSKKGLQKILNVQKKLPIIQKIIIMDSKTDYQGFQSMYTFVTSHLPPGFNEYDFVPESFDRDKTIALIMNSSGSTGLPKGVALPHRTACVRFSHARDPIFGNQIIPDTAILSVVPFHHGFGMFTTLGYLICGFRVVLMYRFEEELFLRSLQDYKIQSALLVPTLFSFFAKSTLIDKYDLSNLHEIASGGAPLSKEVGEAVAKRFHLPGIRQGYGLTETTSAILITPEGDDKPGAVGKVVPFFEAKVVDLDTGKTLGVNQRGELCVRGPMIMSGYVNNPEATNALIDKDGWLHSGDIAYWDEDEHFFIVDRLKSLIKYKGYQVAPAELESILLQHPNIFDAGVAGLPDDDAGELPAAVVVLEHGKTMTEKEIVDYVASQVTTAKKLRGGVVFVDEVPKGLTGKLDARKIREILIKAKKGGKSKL
#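 Purified P. pyralis luciferase (10nM final) with 10uM D-luciferin and 10uM ATP (Km levels) in 50mM Tris acetate pH 7.5, 10mM Mg acetate, 0.01% Tween-20, 0.05% BSA; qHTS 6-point titration, ~60 µM downward; luminescence read.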
# ELG1 repair inh: qHTS screen for small molecules that inhibit ELG1-dependent DNA repair in human embryonic kidney (HEK293T) cells expressing luciferase-tagged ELG1 | HEK293T ELG1-luciferase reporter, luminescence, 16 h; DNA damage induced by 5-fluorouridine | Potency, µM (series often up to 46.1 µM), inactives show top-dose activity change, negative = inhibition, hits mostly inhibitors | 2.3% of 330,000 active | AID 504467, 2011; note: % is set by controls: 0 for no effect and ±100 for the full control effect; nearly all actives have a fitted effect of over 55% in size
#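 5-Fluorouridine DNA damage + compound/DMSO, 2,000 cells/well, 16 h, 37 °C/5% CO2. ONE-Glo, 30 min RT, luminescence. Readout = decrease in reporter signal.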
# SMN2 splice enh: qHTS Assay for Enhancers of SMN2 Splice Variant Expression. HEK293 SMN2-luciferase splicing reporter, luminescence, 30-36 h. Potency, µM (doses to about 46.1 µM), for the others: at the highest dose activity change, positive = activation, actives largely listed as activators. 2.8% of 210,000 active; note: % of control where 0% means no effect; nearly all actives have a fitted effect of over 55% in size
#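 qHTS luciferase splicing reporter: luminescence rises when SMN2 exon 7 is included in transfected HEK293 cells. Compound exposure lasted 30-36 h at 37C, with 4.5 mM final sodium butyrate as control, followed by a ONE-Glo read.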
# ELG1 genotox: qHTS screen for small molecules that induce genotoxicity in human embryonic kidney (HEK293T) cells expressing luciferase-tagged ELG1 | HEK293T ELG1-luciferase reporter, luminescence, 16 h | Potency, µM (highest dose often 46 µM), for the others: top-dose activity change, positive = activation, hits mostly activators | 1.3% of 330,000 active; note: % of control where 0% means no effect; nearly all actives have a fitted effect of over 60% in size
#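 Reporter readout depends on ELG1 protein level, which increases with genetic stress. After 16 hr compound exposure at 37 °C, luciferase activity was quantified using ONE-Glo.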
# Rab9 prom act: qHTS Assay for Rab9 Promoter Activators; Potency, µM (series often up to 9.22 µM), without a hit: top-dose activation, negative = inhibition, most hits filed as activators; Huh7 Rab9 promoter-luciferase reporter, luminescence, 24 h; 2.8% of 320,000 active; AID 485297, 2010; note: % of control where 0% means no effect; nearly all actives have a fitted effect of over 60% in size
#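 Measured in stably transfected Huh7 cells bearing a Rab9 promoter–luciferase construct: 24 h compound treatment at 37 °C, followed by luminescence detection.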
# * marks the source's active call; other numbers are inactive results; ? = inconclusive; . = no result given; [ ] = another dose, or the depositor's remark. Calls come from the whole dose curve; as a rule, active = well fitted curve in the direction sought with a large enough effect; inconclusive = small, poorly fitted or top-dose-only effect, or another doubt; inactive = no such curve, though single readings can be large; an effect the other way counts as inactive or inconclusive. Potency is the fitted concentration of half-maximal effect.
SMILES,NPC1 promoter act,FLuc modulator,ELG1 repair inh,SMN2 splice enh,ELG1 genotox,Rab9 prom act
Cc1ccc(NC(=O)NCc2nc3ccccc3n2C)cc1,-7%,-2%,?,.,-3%,1%
Cn1ccc2cc3c(cc21)CCN3C(=O)Nc1cccnc1,3.7µM*,6µM*,?,?,?,3.2µM*
COc1ccccc1C(=O)Nc1cccc(C(=O)c2ccccc2)c1,-2%,17µM*,-13%,.,2%,1%
COc1ccc(/C=C/C(=O)C(C(N)=O)=C2SCCS2)cc1,16%,9.5µM*,?,-72%,5%,20%
O=C(NCCc1ccccc1)c1ccc(NCC2CCCO2)c([N+](=O)[O-])c1 (centres undefined),?,?,?,10µM*,?,?
O=S(=O)(NC1Cc2ccccc2C1)c1ccccc1,-1%,-1%,7%,.,1%,0%
COc1cccc(-n2nnnc2SCC(=O)Nc2nc3c(s2)CCCC3)c1,4%,?,?,-82%,-4%,-4%
CC(=O)C(C)n1c(CN(C)Cc2ccccc2)nc2c1c(=O)n(C)c(=O)n2C (centres undefined),-3%,1%,2%,.,-2%,-3%
COc1ccc(/C=N/n2cnnc2SCCO)cc1OC,4%,?,?,13%,15%,-3%
O=C(Nc1cccc(C(F)(F)F)c1)c1cc(-c2ccco2)on1,1%,?,1%,.,7%,3%
CC1CCc2sc(C(=O)OC(C)C(=O)Nc3ncc(Cl)cc3Cl)cc2C1 (centres undefined),2%,-3%,10%,0%,4%,0%
N/C(=N\OC(=O)c1ccc(Cl)cc1Cl)c1ccccc1,4.5µM*,0.17µM*,?,?,?,0.5µM*
Cc1ccc2[nH]c(C(=O)Nc3ccc(F)cc3)cc2c1,?,?,?,.,3%,?
Cn1cc(SCC(=O)Nc2ccc3c(c2)OCCO3)c2ccccc21,14%,17µM*,?,2%,?,11%
COc1cc(/C=N/N(C)c2ccccc2)ccc1O,?,2.4µM*,?,?,4.6µM*,?
CO/N=C1\CN(c2nc3c(cc2F)c(=O)c(C(=O)O)cn3C2CC2)CC1CN (centres undefined),.,.,.,-14%,.,.
Cc1cccc(NC(=O)/C(C#N)=C/c2ccccc2Cl)n1,0%,6µM*,2%,.,1%,-3%
O=C(NNc1nc2cc3c(cc2s1)OCCO3)c1ccc(F)cc1,17%,?,?,24%,6%,27%
N[C@@H](CSC1(c2ccc(Cl)cc2)c2ccccc2-c2ccccc21)C(=O)O,.,.,.,0%[9.22 µM],.,.
Cc1ccc(S(=O)(=O)N[C@H](C(=O)OCC(=O)NC(=O)Nc2ccc3c(c2)OCCO3)C(C)C)cc1,-2%,?,?,-35%,-8%,1%
COc1ccc(/C=N/NC(=O)c2ccc3nc[nH]c3c2)cc1OC,0%,?,5%,.,-5%,-4%
CC(=O)c1cccc(OC(=O)c2cc(S(=O)(=O)N3CCOCC3)ccc2N2CCCC2)c1,2%,2%,9.2µM*,.,4%,-5%
CC1Cc2cc(/C(O)=C3/C(=O)C(=O)N(CCCn4ccnc4)C3c3ccco3)ccc2O1 (centres undefined),?,15µM*,?,-14%,?,2.8µM*
COc1ccc(S(=O)(=O)N2CCC(C(=O)NC(C)c3ccccc3)CC2)cc1 (centres undefined),.,-3%,.,-7%,.,.
COc1ccc(C(C(=O)NCc2ccccc2)N(Cc2ccco2)C(=O)c2snc(C(N)=O)c2N)cc1OC (centres undefined),1%,-2%,15µM*,.,-17%,-10%
SMILES,NPC1 promoter act,FLuc modulator,ELG1 repair inh,SMN2 splice enh,ELG1 genotox,Rab9 prom act
CN(CC(=O)Nc1ccc(F)cc1)C(=O)CN1C(=O)c2ccccc2C1=O,1%,1%,2%,.,2%,0%
CCn1c(SCC(=O)Nc2ccc(OCc3ccccc3)cc2)nnc1-c1ccco1,-4%,15µM*,?,-32%,-9%,-4%
Cc1ccc(NC(=O)CSc2ncc3c(n2)-c2ccccc2N(C)S3(=O)=O)c(Cl)c1,.,-9%,.,.,.,.
CCn1c(O)c(N=Nc2ccc3ccccc3n2)c2ccccc21,3.2µM*,3µM*,?,.,5.8µM*,1.1µM*
COc1ccc(-c2nc(SCC(=O)NCCc3ccccc3)n[nH]2)cc1,.,17µM*,.,.,.,.
Cc1ccc2c(=O)cc(C(=O)NCCc3ccc(S(N)(=O)=O)cc3)oc2c1,1%,-2%,9.2µM*,.,-8%,-5%
O=C(/C(=N\Nc1ccc(Br)cc1)Sc1nnnn1-c1ccccc1)c1ccccc1,-2%,0%,1%,14%,-5%,-10%
CCC(=O)Nc1nnc(/C=C/c2ccc(OC)cc2)s1,?,6µM*,?,.,14%,?
Cc1nc2ccc(NC(=O)c3cccs3)cc2c(=O)n1Cc1ccc(Cl)cc1,-8%,0%,7.3µM*,-102%,-29%,-16%
Cc1ccc2cc3c(N)c(C(=O)N4CC(=O)Nc5ccccc54)sc3nc2c1,-13%,-14%,9%,2%,26%,-4%
O=C(NCCCNC(=O)c1ccc(-c2cccc(Cl)c2)o1)c1cnccn1,-3%,-9%,?,.,-4%,6%
O=C(O)CSCC(=O)Nc1ccc(-c2nc3ccccc3s2)cc1,29%,3µM*,?,.,?,?
CCOc1ccc(-n2c(N)c(C(=O)N3CCN(C)CC3)sc2=S)cc1,-1%,0%,-6%,-1%,-3%,-2%
CCOC(=O)c1c(-c2ccccc2)oc2ccc(NS(=O)(=O)c3ccc(C)cc3)cc12,.,-13%,.,-47%,.,.
CC1CCCN(Cc2c(O)ccc3c2O/C(=C\c2ccco2)C3=O)C1 (centres undefined),2%,1%,5%,8%,0%,-5%
CN(C)c1ccc(C(=O)Nc2ccc(-c3nc4ccccc4o3)cc2)cc1,.,0%,.,3%,.,.
Cc1ccc(/C=N/NC(=O)c2csc(C)c2)o1,23%,15µM*,?,11%,8%,10%
Cc1ccc(C)n1-n1c(C)nc2sc(-c3ccccc3)cc2c1=O,?,17µM*,?,-16%,?,?
Cc1nc2sc3c(c2c(=O)n1N)CCC3,0%,7%,0%,19%,6%,1%
CCOc1cc(CNC(=O)c2ccc3nc(C(C)C)oc3c2)cc(OCC)c1OCC,.,-19%,.,.,.,.
Cc1ccccc1NC(=O)C(=O)NC(C)CCc1ccccc1 (centres undefined),0%,-8%,?,12%,4%,1%
Cc1ccc(Oc2nc3c(c(=O)n(Cc4ccccc4)c(=O)n3C)n2C)cc1C,.,-2%,.,-52%,.,.

# Source: PubChem
